Molecules are shown by their SMILES. Records with an inconclusive call do not appear. The source made the active and inactive calls. Calls follow the shape of the dose curve; as a rule, active = well fitted curve in the direction sought with a large enough effect; inconclusive = small, poorly fitted or top-dose-only effect, or another doubt; inactive = no such curve, though single readings can be large; an effect the other way counts as inactive or inconclusive.

The test system of one assay is UISO. Description: qHTS assay to identify novel small-molecules to repurpose for Merkel cell carcinoma treatment (AID 1296009). Also: nearly all actives have a fitted effect of over 60% in size. Conditions: MCC and control cell lines, CellTiter-Glo viability, 72 h; series mostly up to 46 µM. An outline of the steps:
(§1)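 Cell viability measured by CellTiter-Glo following 72 hr compound treatment at 37 degree celsius, with NPC and MIPE libraries tested in 8- and 11-point concentration series.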

For the next assay, the system named is WaGa. Described as above. Conditions: MCC and control cell lines, CellTiter-Glo viability, 72 h; series mostly up to 46 µM. An outline of the steps:
as §1

The next assay has as its system C33A. Description: Primary qHTS to identify gynecologic anti-cancer compounds using libraries of approved drugs and bioactive compounds (AID 1345084). Also: nearly all actives have a fitted effect of over 55% in size. Conditions: Gynecologic cancer cell panel viability, ATPlite luminescence, 48 h; series mostly up to 57.5 µM. An outline of the steps:
(§2)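 ATP-based viability (ATPlite), 1,000 cells/well, 16 h pre-incubation, 48 h compound at 37 C, 5% CO2, 15 min RT before read.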

A further assay deals with CAOV3. The assay is described as above. Conditions: Gynecologic cancer cell panel viability, ATPlite luminescence, 48 h; series mostly up to 57.5 µM. In short, it runs like this:
as §2

Another assay has as its system CASKI. The assay is described as above. Conditions: Gynecologic cancer cell panel viability, ATPlite luminescence, 48 h; series mostly up to 57.5 µM. An outline of the steps:
as §2

The next assay has as its system Es-2. Described as above. Conditions: Gynecologic cancer cell panel viability, ATPlite luminescence, 48 h; series mostly up to 57.5 µM. In short, it runs like this:
as §2

The subject of the next assay is HeLa. The description is as above. Conditions: Gynecologic cancer cell panel viability, ATPlite luminescence, 48 h; series mostly up to 57.5 µM. An outline of the steps: as §2
Another assay relates to Hek293T. Described as above. Conditions: Gynecologic cancer cell panel viability, ATPlite luminescence, 48 h, control line for the selectivity index; series mostly up to 57.5 µM. In short, it runs like this:
as §2

For the next assay, the system named is JEG-3. The description is as above. Conditions: Gynecologic cancer cell panel viability, ATPlite luminescence, 48 h; series mostly up to 57.5 µM. An outline of the steps: as §2
The test system of a further assay is OV90. The description is as above. Conditions: Gynecologic cancer cell panel viability, ATPlite luminescence, 48 h; series mostly up to 57.5 µM. An outline of the steps: as §2
Potency is read from the fitted curve at half-maximal effect.

Turning to `CC(=O)OC(C)C[N+](C)(C)C` (configuration not stated), the Potency entry with UISO, in the assay on WaGa, in the assay with C33A, in the assay on CAOV3, with CASKI and in the assay on Es-2 was “inactive” each time. Further, the Potency entry in the assay with HeLa, in the assay on Hek293T, with JEG-3 and in the assay with OV90 was “inactive” in each case.

On to `Cc1ccc(/C(=C\CN2CCCC2)c2ccccn2)cc1`, for which the Potency result in the assay on UISO, with WaGa, with C33A, in the assay with CAOV3, in the assay on CASKI and with Es-2 was “inactive” in each case. Moreover, the Potency result in the assay with Hek293T, in the assay on JEG-3 and with OV90 was “inactive” in each case.

As to `C[C@@H](O)[C@H]1C(=O)N2C(C(=O)O)=C(SCCN=CN)C[C@H]12`, the Potency entry in the assay with UISO, in the assay with WaGa, in the assay with C33A, in the assay on CAOV3, in the assay with CASKI and in the assay on Es-2 was “inactive” throughout. The Potency result in the assay with HeLa, with Hek293T, with JEG-3 and in the assay with OV90 was “inactive” in each case.

Turning to `Cc1cccc(C)c1NC(=O)C(C)N` (configuration not stated), the Potency entry with UISO, in the assay with WaGa, in the assay on C33A, in the assay on CAOV3, in the assay on CASKI and with Es-2 was “inactive” throughout. Further, the Potency result with HeLa, in the assay on Hek293T, in the assay with JEG-3 and in the assay with OV90 was “inactive” in each case.

As to `C[N+](C)(C)CCOC(=O)CCC(=O)OCC[N+](C)(C)C`, the Potency result with UISO, with WaGa, with C33A, with CAOV3, with CASKI and with Es-2 was “inactive” in each case. Further, the Potency result with Hek293T, in the assay on JEG-3 and in the assay on OV90 was “inactive” throughout.

In the case of `Cc1nc2sccn2c(=O)c1CCN1CCC(=C(c2ccc(F)cc2)c2ccc(F)cc2)CC1`, the Potency entry in the assay with UISO, with C33A, in the assay on CAOV3, with CASKI, in the assay on Es-2 and with HeLa was “inactive” in each case. Moreover, the Potency result in the assay with Hek293T and in the assay with JEG-3 was “inactive” throughout.

On to `Cc1nc2ccccn2c(=O)c1CCN1CCC(C(=O)c2ccc(F)cc2)CC1`, for which the Potency result with UISO, in the assay with C33A, in the assay with CAOV3, in the assay on CASKI, with Es-2 and with HeLa was “inactive” each time. The Potency entry in the assay with Hek293T, in the assay with JEG-3 and in the assay with OV90 was “inactive” each time.

`CCCN(CCC)CCc1cccc2c1CC(=O)N2`: the Potency result with UISO, in the assay on WaGa, in the assay on C33A, in the assay on CASKI, in the assay on Es-2 and in the assay on HeLa was “inactive” throughout. The Potency entry with Hek293T, with JEG-3 and in the assay on OV90 was “inactive” each time.

As for `CC(=O)Oc1cc(C(C)C)c(OCCN(C)C)cc1C`, the Potency result in the assay on UISO, with WaGa, in the assay on C33A, in the assay with CAOV3, in the assay with CASKI and in the assay on HeLa was “inactive” throughout. The Potency entry in the assay on Hek293T, in the assay with JEG-3 and in the assay on OV90 was “inactive” in each case.

`CCN(CC)CCOCCOC(=O)C1(c2ccccc2)CCCC1`: the Potency result in the assay with UISO, with C33A, in the assay with CAOV3, with CASKI, in the assay with Es-2 and with HeLa was “inactive” each time. Also, the Potency result in the assay with Hek293T, in the assay with JEG-3 and in the assay with OV90 was “inactive” in each case.

For `CO[C@@]1(NC(=O)CSCC#N)C(=O)N2C(C(=O)O)=C(CSc3nnnn3C)CS[C@@H]21`, the Potency entry in the assay on UISO, with C33A, in the assay with CAOV3, with CASKI, in the assay with Es-2 and with HeLa was “inactive” in each case. For the same compound, the Potency result with Hek293T, in the assay on JEG-3 and in the assay with OV90 was “inactive” throughout.

`CC(C)NNC(=O)c1ccncc1`: the Potency entry in the assay on UISO, with WaGa, with C33A, in the assay with CAOV3, in the assay with CASKI and with Es-2 was “inactive” in each case. Further, the Potency entry in the assay with Hek293T, in the assay with JEG-3 and in the assay with OV90 was “inactive” throughout.

On to `NC(N)=N/N=C/c1c(Cl)cccc1Cl`, for which the Potency entry in the assay with UISO, with C33A, in the assay with CAOV3, in the assay with CASKI, in the assay on Es-2 and with Hek293T was “inactive” in each case. Moreover, the Potency result in the assay on JEG-3 was “inactive”.

With `CCN(CC)CCNC(=O)c1ccc(NC(C)=O)cc1`, the Potency result with UISO, in the assay on C33A, in the assay on CAOV3, in the assay on CASKI, in the assay with Es-2 and with HeLa was “inactive” each time. For the same compound, the Potency result in the assay with Hek293T, with JEG-3 and in the assay on OV90 was “inactive” each time.

Turning to `CCCCNc1ccc(C(=O)OCCN(C)C)cc1`, the Potency entry in the assay with UISO, in the assay with WaGa, in the assay on C33A, in the assay on CAOV3, with CASKI and in the assay on Es-2 was “inactive” each time. Moreover, the Potency entry with Hek293T, in the assay with JEG-3 and in the assay with OV90 was “inactive” each time.

Regarding `Nc1ncn([C@@H]2O[C@H](CO)[C@@H](O)[C@H]2O)c(=O)n1`, the Potency was 9.44 µM (active) in the assay with UISO, 16.8 µM (active) with WaGa, 3.98 µM (active) in the assay on Es-2 and 10 µM (active) in the assay on JEG-3. Moreover, the Potency entry in the assay on OV90 was “inactive”.

Take `CN1C(=O)CC[C@H]1c1cccnc1`: the Potency result in the assay with UISO, with WaGa, with C33A, in the assay on CAOV3, in the assay with CASKI and with Es-2 was “inactive” in each case. In addition, the Potency result in the assay with Hek293T, with JEG-3 and in the assay with OV90 was “inactive” each time.

In the case of `C(=C\c1ccccc1)/CN1CCN(C(c2ccccc2)c2ccccc2)CC1`, the Potency result in the assay with UISO, in the assay with WaGa, in the assay on C33A, with CAOV3, in the assay with CASKI and in the assay with Es-2 was “inactive” throughout. The Potency entry with Hek293T, with JEG-3 and in the assay with OV90 was “inactive” each time.

Turning to `CN1C[C@H](C(=O)N[C@]2(C)O[C@@]3(O)[C@@H]4CCCN4C(=O)[C@H](Cc4ccccc4)N3C2=O)C[C@@H]2c3cccc4[nH]cc(c34)C[C@H]21`, the Potency entry in the assay on UISO, in the assay on WaGa, in the assay on CAOV3, in the assay with CASKI, in the assay with Es-2 and with HeLa was “inactive” in each case. The Potency result in the assay with Hek293T, with JEG-3 and in the assay with OV90 was “inactive” in each case.

Consider `CN(C)CC/C=C1\c2ccccc2COc2ccccc21`, for which the Potency entry in the assay with UISO, in the assay with WaGa, in the assay with C33A, in the assay with CAOV3, in the assay on Es-2 and with Hek293T was “inactive” in each case. Besides, the Potency entry in the assay with JEG-3 is “inactive”.

Take `CC(C)(Oc1ccc(CCNC(=O)c2ccc(Cl)cc2)cc1)C(=O)O`: the Potency entry in the assay with UISO, with WaGa, in the assay with C33A, with CAOV3, with CASKI and in the assay on Es-2 was “inactive” each time. Moreover, the Potency entry in the assay on Hek293T, in the assay with JEG-3 and in the assay on OV90 was “inactive” each time.

`CNCCC(Oc1ccccc1OC)c1ccccc1` (configuration not stated): the Potency entry in the assay with UISO, with WaGa, in the assay with C33A, in the assay on CASKI, in the assay on Es-2 and in the assay on Hek293T was “inactive” throughout. In the assay on JEG-3, the Potency entry was “inactive”.

For `O=C(O)CP(=O)(O)O`, the Potency result with UISO, in the assay with WaGa, in the assay on C33A, in the assay on CAOV3, with CASKI and in the assay on Es-2 was “inactive” in each case. In addition, the Potency result in the assay with Hek293T, in the assay on JEG-3 and in the assay with OV90 was “inactive” each time.

Consider `CCOC(=O)C1=C(C)NC(C)=C(C(=O)OC)C1c1cccc(Cl)c1Cl` (configuration not stated), for which the Potency result in the assay on UISO, with C33A, with CAOV3, with CASKI, in the assay with Es-2 and in the assay on Hek293T was “inactive” in each case. Also, the Potency entry with JEG-3 and with OV90 was “inactive” throughout.

The record behind these values is PubChem BioAssay (NCATS).
